# The supplement of paper PMC12282887
# ± gives the standard deviation of the averaged measurements.
# Assays:
# Assay in all cases: promoter activity interaction Z-score (Lux/OD deviation from empty-vector control); higher = stronger promoter induction by the compound
# [1] = tested on: E. coli BW25113 ompFp lux reporter
# Summary of the method: (§1)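 In 384-well plates, 40 µl LB Lennox cultures of E. coli BW25113 with low-copy luxCDABE promoter reporters grew at 37°C. Optical density at 600 nm and light output were recorded every 30 min for 12 h, with windows of 0–8 h for wild type and 1–9 h for deletion strains, and wells under 10% of the median growth value were left out. Each value is a Z-transformed residual of growth-normalised luminescence fitted against a control.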
# [2] = tested on: E. coli BW25113 robp lux reporter
# Summary of the method: as §1
# [3] = tested on: E. coli BW25113 soxSp lux reporter
# Summary of the method: as §1
# [4] = tested on: E. coli BW25113 tolCp lux reporter
# Summary of the method: as §1
# [5] = tested on: E. coli BW25113 acrABp lux reporter
# Summary of the method: as §1
# [6] = tested on: E. coli BW25113 marRABp lux reporter
# Summary of the method: as §1
# [7] = tested on: E. coli BW25113 micFp lux reporter
# Summary of the method: as §1
# [8] = 1.8 µg/ml, genetic background: Δrob
# [9] = 1.8 µg/ml, genetic background: ΔsoxS
# [10] = 3.7 µg/ml, genetic background: wild type
# [11] = 3.7 µg/ml, genetic background: ΔmarA
# [12] = 3.7 µg/ml, genetic background: Δrob
# [13] = 3.7 µg/ml, genetic background: ΔsoxS
# [14] = 7.3 µg/ml, genetic background: wild type
# [15] = 7.3 µg/ml, genetic background: ΔmarA
# [16] = 7.3 µg/ml, genetic background: Δrob
# [17] = 7.3 µg/ml, genetic background: ΔsoxS
# [18] = 14.7 µg/ml, genetic background: wild type
# [19] = 14.7 µg/ml, genetic background: ΔsoxS
# [20] = 1.8 µg/ml, genetic background: wild type
# [21] = 1.8 µg/ml, genetic background: ΔmarA
# [22] = 14.7 µg/ml, genetic background: ΔmarA
# [23] = 0.62 µg/ml, genetic background: wild type
# [24] = 0.62 µg/ml, genetic background: ΔmarA
# [25] = 0.62 µg/ml, genetic background: Δrob
# [26] = 0.62 µg/ml, genetic background: ΔsoxS
# [27] = 1.2 µg/ml, genetic background: wild type
# [28] = 2.5 µg/ml, genetic background: wild type
compound,measurement,setting,value
CC[C@H]1OC(=O)[C@H](C)[C@@H](O[C@H]2C[C@@](C)(OC)[C@@H](O)[C@H](C)O2)[C@H](C)[C@@H](O[C@@H]2O[C@H](C)C[C@H](N(C)C)[C@H]2O)[C@](C)(O)C[C@@H](C)C(=O)[C@H](C)[C@@H](O)[C@]1(C)O [Erythromycin],promoter activity interaction Z-score,[1]; [8],0.2177 ± 0.0014
same,promoter activity interaction Z-score,[1]; [9],0.925 ± 0.37
same,promoter activity interaction Z-score,[1]; [10],0.894 ± 0.58
same,promoter activity interaction Z-score,[1]; [11],0.288 ± 0.31
same,promoter activity interaction Z-score,[1]; [12],1.58 ± 1.1
same,promoter activity interaction Z-score,[1]; [13],2.48 ± 1.1
same,promoter activity interaction Z-score,[1]; [14],1.78 ± 0.84
same,promoter activity interaction Z-score,[1]; [15],1.17 ± 0.52
same,promoter activity interaction Z-score,[1]; [16],1.96 ± 2
same,promoter activity interaction Z-score,[1]; [17],1.97 ± 0.072
same,promoter activity interaction Z-score,[1]; [18],-0.66 ± 0.73
same,promoter activity interaction Z-score,[1]; [19],-1.6
same,promoter activity interaction Z-score,[2]; [20],-0.139 ± 0.59
same,promoter activity interaction Z-score,[2]; [21],-0.666 ± 0.22
same,promoter activity interaction Z-score,[2]; [8],-0.816 ± 0.1
same,promoter activity interaction Z-score,[2]; [9],-0.469 ± 0.72
same,promoter activity interaction Z-score,[2]; [10],-0.638 ± 0.12
same,promoter activity interaction Z-score,[2]; [11],-2.16 ± 0.55
same,promoter activity interaction Z-score,[2]; [12],-1.32 ± 0.2
same,promoter activity interaction Z-score,[2]; [13],-0.16 ± 0.77
same,promoter activity interaction Z-score,[2]; [14],-2.01 ± 0.31
same,promoter activity interaction Z-score,[2]; [15],-2.33 ± 0.13
same,promoter activity interaction Z-score,[2]; [16],-2.18 ± 0.23
same,promoter activity interaction Z-score,[2]; [17],-2.29 ± 0.77
same,promoter activity interaction Z-score,[2]; [18],-2.43 ± 0.2
same,promoter activity interaction Z-score,[2]; [22],-3.56 ± 0.35
same,promoter activity interaction Z-score,[3]; [20],0.111 ± 0.015
same,promoter activity interaction Z-score,[3]; [21],0.214 ± 0.046
same,promoter activity interaction Z-score,[3]; [8],-0.111 ± 0.089
same,promoter activity interaction Z-score,[3]; [9],0.0397 ± 0.3
same,promoter activity interaction Z-score,[3]; [10],-0.0179 ± 0.043
same,promoter activity interaction Z-score,[3]; [11],-0.0482 ± 0.098
same,promoter activity interaction Z-score,[3]; [12],0.228 ± 0.28
same,promoter activity interaction Z-score,[3]; [13],0.647 ± 0.18
same,promoter activity interaction Z-score,[3]; [14],0.0493 ± 0.044
same,promoter activity interaction Z-score,[3]; [15],0.351 ± 0.19
same,promoter activity interaction Z-score,[3]; [16],0.215 ± 0.16
same,promoter activity interaction Z-score,[3]; [17],1.65 ± 0.52
same,promoter activity interaction Z-score,[3]; [18],0.956 ± 0.22
same,promoter activity interaction Z-score,[3]; [22],0.78 ± 0.098
same,promoter activity interaction Z-score,[3]; [19],3.05 ± 2.9
same,promoter activity interaction Z-score,[4]; [20],0.39 ± 0.18
same,promoter activity interaction Z-score,[4]; [21],-0.768 ± 0.45
same,promoter activity interaction Z-score,[4]; [8],-0.66 ± 0.14
same,promoter activity interaction Z-score,[4]; [9],-0.318 ± 0.13
same,promoter activity interaction Z-score,[4]; [10],0.0127 ± 0.24
same,promoter activity interaction Z-score,[4]; [11],-1.38 ± 0.97
same,promoter activity interaction Z-score,[4]; [12],-0.333 ± 1.4
same,promoter activity interaction Z-score,[4]; [13],-0.0456 ± 0.47
same,promoter activity interaction Z-score,[4]; [14],0.177 ± 1.4
same,promoter activity interaction Z-score,[4]; [15],-0.63 ± 0.74
same,promoter activity interaction Z-score,[4]; [16],0.449 ± 2.3
same,promoter activity interaction Z-score,[4]; [17],0.434 ± 0.85
same,promoter activity interaction Z-score,[4]; [18],1.66 ± 1.9
same,promoter activity interaction Z-score,[4]; [22],-1.14 ± 3.2
same,promoter activity interaction Z-score,[4]; [19],0.542 ± 0.66
CC(=O)C(NC(=O)C(C)C(O)C(C)NC(=O)C(NC(=O)c1nc(C(CC(N)=O)NCC(N)C(N)=O)nc(N)c1C)C(O[C@@H]1O[C@@H](CO)[C@@H](O)[C@H](O)[C@]1(C)O[C@@H]1OC(CO)[C@H](O)[C@](O)(C(N)=O)[C@H]1O)c1cnc[nH]1)C(=O)NCCC1=NC(c2nc(C(N)=O)cs2)CS1 (some centres undefined) [Phleomycin],promoter activity interaction Z-score,[5]; [23],1.07 ± 0.23
same,promoter activity interaction Z-score,[5]; [24],-0.273 ± 0.32
same,promoter activity interaction Z-score,[5]; [25],1.04
same,promoter activity interaction Z-score,[5]; [26],0.298 ± 1.3
same,promoter activity interaction Z-score,[5]; [27],2.12
same,promoter activity interaction Z-score,[6]; [23],1.05 ± 0.22
same,promoter activity interaction Z-score,[6]; [24],2.57
same,promoter activity interaction Z-score,[6]; [25],1.98
same,promoter activity interaction Z-score,[6]; [26],1.57
same,promoter activity interaction Z-score,[6]; [27],2.71 ± 0.25
same,promoter activity interaction Z-score,[7]; [23],-0.476 ± 0.019
same,promoter activity interaction Z-score,[7]; [24],-0.254 ± 0.023
same,promoter activity interaction Z-score,[7]; [25],-0.0516 ± 0.18
same,promoter activity interaction Z-score,[7]; [26],-0.651 ± 0.16
same,promoter activity interaction Z-score,[7]; [27],-1.14 ± 0.14
same,promoter activity interaction Z-score,[7]; [28],-0.981 ± 0.31
same,promoter activity interaction Z-score,[1]; [23],1.83 ± 0.41
same,promoter activity interaction Z-score,[1]; [24],0.799 ± 2
same,promoter activity interaction Z-score,[1]; [25],-0.998
same,promoter activity interaction Z-score,[1]; [26],1.46 ± 2.8
same,promoter activity interaction Z-score,[1]; [27],-0.554
same,promoter activity interaction Z-score,[2]; [23],-0.5306 ± 0.0049
same,promoter activity interaction Z-score,[2]; [24],-0.313 ± 0.067
same,promoter activity interaction Z-score,[2]; [25],-1.12
same,promoter activity interaction Z-score,[2]; [26],-0.519 ± 0.41
same,promoter activity interaction Z-score,[2]; [27],-0.94 ± 0.28
same,promoter activity interaction Z-score,[3]; [23],0.286 ± 0.032
same,promoter activity interaction Z-score,[3]; [24],-0.0997 ± 0.0027
same,promoter activity interaction Z-score,[3]; [25],-0.106 ± 0.024
same,promoter activity interaction Z-score,[3]; [26],3.11 ± 2.5
same,promoter activity interaction Z-score,[3]; [27],-0.481 ± 0.012
same,promoter activity interaction Z-score,[3]; [28],-0.666 ± 0.31
same,promoter activity interaction Z-score,[4]; [23],-0.425 ± 0.84
same,promoter activity interaction Z-score,[4]; [24],-0.832 ± 0.55
same,promoter activity interaction Z-score,[4]; [25],-0.362 ± 0.33
same,promoter activity interaction Z-score,[4]; [26],0.481 ± 0.63
same,promoter activity interaction Z-score,[4]; [27],-0.433 ± 0.62
same,promoter activity interaction Z-score,[4]; [28],-1.33 ± 1.2
